Compounds with a hit are over-represented: about 27% of the library has one in this group of screens.
Cav32 inh: blocks human Cav3.2 T-type calcium channel; O95180; Cav3.2-expressing cells, Fluo-4 calcium fluorescence FDSS; stronger effect = lower value; B-score at 10 µM; 100,000 tested, 4% active;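 active means single-dose well whose peak fluorescence ratio is a statistical outlier from its plate by either plate-standardised score or position-corrected B-score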
CYP2C19 act: activators of human cytochrome P450 2C19; P33261; recombinant CYP2C19, luciferin-H EGE luminescence; stronger effect = higher value; 0 = fully inhibited enzyme, 1 = untreated enzyme; activation factor at 5 µM; 96,000 tested, under 10 active;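 active means activation factor of at least 2 at 5 µM in the primary screen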;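 further: 0 = wells with 2.5 mM tranylcypromine and 1 = vehicle-only wells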
CYP2C9 inhib: human CYP2C9 inhibition | P11712 | CYP2C9 Supersomes, luciferin-H conversion, luminescence | inhibition, % at 5 µM | 96,000 tested, 20% active | AID 777;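 active means blocking of liver enzyme CYP2C9 beyond about 50% at 5 µM, limit read from the data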
CYP2C9 act: increases human cytochrome P450 2C9 activity; recombinant CYP2C9, luciferin-H conversion, luminescence; stronger effect = higher value; factor 1 = untreated enzyme, 0 = blocked; activation factor at 5 µM; 96,000 tested, 1.4% active; AID 1024;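 active means activation factor of 2 or more for CYP2C9 at a 5 µM dose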;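 further: 0 = sulfaphenazole-blocked wells and 1 = vehicle-only wells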
CYP2C19 inhib: blocks human cytochrome P450 2C19 | P33261 | inhibition, % at 5 µM | AID 778 | 96,000 tested, 21% active | CYP2C19 Supersomes, luciferin-H EGE luminescence, 30 min;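 active means CYP2C19 inhibition above a set limit at 5 µM in the primary screen, cut at about 50% in these data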;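 further: plate controls were negative control wells for no effect and 2.5 mM tranylcypromine positive control for full effect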
* hit, by the source's call; . = no result shown.

SMILES	Cav32 inh	CYP2C19 act	CYP2C9 inhib	CYP2C9 act	CYP2C19 inhib
Cc1cc(C)n(-c2nc3c(c(=O)[nH]c(=O)n3C)n2Cc2cccc(Br)c2)n1	0.5	0.4	46	0.5	55*
COc1ccc(-c2oc3ccc(N4CCOCC4)cc3c2C#CC2(O)CCCCC2)cc1	-1.2	.	.	.	.
CCOC(=O)Cn1c2c(c(=N)c3c1CCC3)CCC2	-0.73	1	0	1	-3
Cc1ccc(C)n1-n1c(C)nc2sc3c(c2c1=O)CCCCC3	-5.6*	0.9	8	0.9	11
CCCc1cc(=O)oc2cc(C)cc(O)c12	-1.5	0.7	-31	1.3	25
COc1ccc(C)cc1NC(=O)CN(Cc1nnc(-c2ccc(Cl)cc2)o1)C1CCCC1	-4.2*	0.6	10	0.9	36
Cc1cccc(C(=O)NC2CC3CCCC(C2)N3C(=O)NC2CCCCC2)c1 (stereo unspecified)	1.3	0.5	49	0.5	48
Cc1ccccc1NC(C)C(=O)N/N=C/c1ccccc1OCc1cccc(Br)c1 (stereo unspecified)	-6.4*	0.5	76*	0.2	48
O=C(NCc1cccnc1)c1cc(-c2cccs2)on1	.	0.8	20	0.8	17
CC(=C1C(=O)c2ccccc2C1=O)N1CCC(C(N)=O)(N2CCCCC2)CC1	0.49	1	-6	1.1	-2
CC(C)c1nc(N2CCOCC2)c(C#N)c2c1CCCC2	-5*	0.2	42	0.6	80*
COc1ccc(N(Cc2cc3ccc(C)cc3[nH]c2=O)C(C)=O)cc1	0.47	0.9	24	0.8	10
N#Cc1c(N)oc(-c2ccccc2)c1-c1ccccc1	-0.36	0.3	56*	0.4	75*
Cc1ccc2cc(C(c3nnnn3C3CCCC3)N3CCN(c4ccccc4)CC3)c(=O)[nH]c2c1 (stereo unspecified)	-6.1*	1	40	0.6	4
CC(C)(C)NC(=O)CN(C(=O)CNC(=O)c1cccs1)c1ccc2c(c1)OCCO2	1.4	0.9	80*	0.2	14
Cc1cccc(C)c1NC(=O)Cn1c(=O)n(CCC(=O)NCc2ccco2)c(=O)c2sccc21	-0.077	1	44	0.6	4
CCn1c(SCC(=O)c2ccc(O)c(O)c2)nnc1-c1ccccc1	.	0	24	0.8	98*
CCOC(=O)N1CCN(C(=O)CN2C(=O)CC(C)(C)S(=O)(=O)c3ccccc32)CC1	0.5	0.5	-64	1.6	55*
CCc1cccc(C)c1NC(=O)CSc1nc2ccc(N3C(=O)c4ccccc4C3=O)cc2s1	.	0.7	51*	0.5	35
CCOC(=O)c1ccc(N2C(=O)CC(N(Cc3ccc4c(c3)OCO4)C(=O)Nc3ccccc3)C2=O)cc1 (stereo unspecified)	-3.9	0.2	89*	0.1	81*
CCO[C@@H]1OC(C(=O)O)=C[C@H](c2ccc(C(F)(F)F)cc2)[C@H]1CCCO	0.25	.	.	.	.
CC(C)(C)NC(=O)c1cccc(NC(=O)CSc2ccccc2)c1	-0.31	1	35	0.7	4
COc1ccccc1C(=O)Nc1ccccn1	0.41	0.7	-3	1	28
Cc1cccc(N2C(=O)CC(SC(=Nc3ccccc3)Nc3ccccc3)C2=O)c1 (stereo unspecified)	-2.6	0.7	32	0.7	31
N#Cc1c2n(c3c(=O)n(Cc4ccc(Cl)cc4)cnc13)CCCCC2	.	0	100*	0	99*
SMILES	Cav32 inh	CYP2C19 act	CYP2C9 inhib	CYP2C9 act	CYP2C19 inhib
Cc1nc2ccc3nc(NC(=O)C4COc5ccccc5O4)sc3c2s1 (stereo unspecified)	.	1	68*	0.3	-5
CCOC(=O)NC(=O)CSc1nnnn1-c1ccc(Cl)cc1	-0.24	.	.	.	.
CC(C)(C)OC(=O)NCCc1nnc(SCc2c(Cl)cccc2Cl)o1	-3.8	0.1	72*	0.3	92*
O=C(CCSc1ccc(Cl)c(Cl)c1)NC12CC3CC(CC(C3)C1)C2	-5.9*	0.7	13	0.9	29
COc1ccccc1NC(=O)CNS(=O)(=O)c1ccccc1	-0.68	0	-54	1.5	96*
CCCC(=O)Nc1nnc(Sc2ccc(N(C)C)cc2)s1	-0.0082	0.1	-56	1.6	94*
S=C(NCc1ccco1)N1CCN(Cc2ccc(Cl)cc2Cl)CC1	-3.6*	0.8	42	0.6	23
O=C(c1c(Cl)cccc1Cl)N1CCN(c2ccccn2)CC1	1.3	0.6	63*	0.4	37
Cc1cc(/C=C(/C#N)c2nc3ccccc3[nH]2)c(C)n1-c1cccc([N+](=O)[O-])c1	-11*	0.6	81*	0.2	40
COCCN(C(=O)C(C)C)c1nnc(-c2cccc(C)c2)s1	-0.84	0.5	61*	0.4	49
Cc1ccc(-n2nnc(-c3nccn3C)n2)cc1	0.52	.	.	.	.
CC(=O)c1c(C(C)=O)c(C)n(-c2ccc(C)c(NC(=O)c3ccccc3Cl)c2)c1C	1.9	0.9	43	0.6	13
COc1ccc(NC(=O)NCc2cccn2C)c(OC)c1	-0.32	0.4	-3	1	62*
CC(C)C12CCC(C(=O)O)C(C1)C(=O)O2 (stereo unspecified)	0.3	.	.	.	.
c1ccc2c(c1)nc1n2CCS1	0.016	0.4	-19	1.2	62*
O=c1oc2ccccc2c2c1C(c1ccc(Cl)cc1)Nc1ccc3ccccc3c1-2 (stereo unspecified)	0.024	1	5	0.9	2
Cc1ccc2c(c1)c(C)c(C)n2CC(O)Cn1nnc2ccccc21 (stereo unspecified)	-4.7*	0.6	64*	0.4	40
COc1cccc(C2CC(c3cccs3)Nc3ncnn32)c1 (stereo unspecified)	.	0.7	0	1	32
COc1ccccc1NC(=O)C1=C(C)NC2=C(C(=O)CCC2)C1c1ccc2c(c1)OCO2 (stereo unspecified)	-0.18	0.4	47	0.5	63*
Cc1nc2ccc(S(=O)(=O)Nc3cc(-c4nc5cccnc5s4)ccc3C)cc2s1	-2.8	.	.	.	.
COc1ccccc1C(=O)N1CCN(c2ccccn2)CC1	.	0.7	27	0.7	32
O=C(O)C1CCCN1C(=O)OCc1ccccc1 (stereo unspecified)	-1.3	1	-1	1	-5
CC(C)(C)c1cn(-c2ccc(F)cc2)c(=S)[nH]1	0.1	0.4	-18	1.2	63*
O=C(CSCc1ccc(Cl)cc1)N/N=C/c1ccc(Cl)cc1Cl	0.026	0.9	29	0.7	6
COCCn1c(SCC(N)=O)nnc1-c1c[nH]c2ccccc12	0.54	0.7	12	0.9	27

Bioassay records deposited in PubChem by several laboratories.
